High-throughput results from PubChem BioAssay.
HTT-AS act: activators of huntingtin-antisense promoter activity; HEK293 HTT-AS promoter firefly luciferase reporter, 24 h; response scale: percent change from vehicle, -100% = no light; Potency, µM (series often up to 57.5 µM), for the others: at the highest dose activity change, positive = activation, most hits filed as activators; hit rate 0.24% among 48,000; AID 1508624; note: nearly all actives have a fitted effect of over 55% in size
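Firefly luciferase readout (Dual-Glo, 10 min RT) after 24 h, 37 °C compound exposure (final up to 57.5 uM) of HEK293 reporter cells cultured 24 h beforehand; PTC124 at 50 uM final as control inhibitor; activity scaled vehicle 0%, zero RLU -100%.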
NTMT1 inhibitor: NTMT1 methyltransferase inhibition | AID 1645870 | NTMT1 MTase-Glo SAH luminescence, purified enzyme | Potency, µM (series often up to 114 µM), for inactives: at the highest dose activity change, negative = inhibition, actives largely listed as inhibitors | hit rate 2.5% among 59,000;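 note: plate controls were DMSO vehicle for no effect and no enzyme for full effect; nearly all actives have a fitted effect of over 65% in size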
Target sequence (Q9BV86 whole entry, looked up): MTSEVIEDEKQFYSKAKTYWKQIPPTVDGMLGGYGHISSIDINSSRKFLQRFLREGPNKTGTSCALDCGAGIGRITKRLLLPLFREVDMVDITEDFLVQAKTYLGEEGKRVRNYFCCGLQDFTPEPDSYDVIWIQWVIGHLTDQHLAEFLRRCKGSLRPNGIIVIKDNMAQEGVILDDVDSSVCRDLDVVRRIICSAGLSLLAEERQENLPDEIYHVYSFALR
HTT promoter inh: HTT promoter inhibition; HEK293 HTT promoter firefly luciferase reporter, 24 h; Potency, µM (series often up to 57.5 µM), for inactives: at the highest dose activity change, negative = inhibition, actives largely listed as inhibitors; hit rate 0.93% among 48,000; AID 1508623; note: nearly all actives have a fitted effect of over 50% in size
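HEK293 cells carrying firefly luciferase reporters were seeded at 2,500 per well in Opti-MEM and cultured for 24 h. They were then treated with compounds at up to 57.5 uM final for 24 h at 37 degrees C before Dual-Glo luminescence readout.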
* = called active by the depositor; u = inconclusive; x = no result shown; ! = not confirmed by another sample; [ ] = dose if it differs, or a comment. The entries come from a sample that favours hits as a whole. Calls come from the whole dose curve; as a rule, active = well fitted curve in the direction sought with a large enough effect; inconclusive = small, poorly fitted or top-dose-only effect, or another doubt; inactive = no such curve, though single readings can be large; an effect the other way counts as inactive or inconclusive. Potency is the fitted concentration of half-maximal effect.

SMILES | HTT-AS act | NTMT1 inhibitor | HTT promoter inh
Cc1ccc(S(=O)(=O)N2CCC(c3nnc(-c4cccc(C)c4)o3)CC2)cc1 | -59.5% | u | u
C=CC(=O)Nc1cc2c(Nc3ccc(F)c(Cl)c3)ncnc2cc1C#CC(C)(C)N1CCN(C)CC1 | -16.1% | u | -3.1%
COc1ccc(Oc2cc(C)c(-c3csc(NC(=O)c4ccncc4)n3)c(C)c2)cc1 | x | 1.9%[57.5 µM] | x
Cc1ccc([N+](=O)[O-])cc1S(=O)(=O)N(C)N=Cc1cnc2ccc(Br)cn12 | -39.4% | u | u
CCCCNc1nc(C)nc2c1nc(-c1ccccc1)n2CCCN(CC)CC | x | -14.4% | x
CCCNC(=O)Nc1ccc(Oc2ncnc3cc(OC)c(OC)cc23)cc1Cl | -10.1% | 17.1%[57.5 µM] | -8.0%
Cc1ccc(-c2nccc(=O)n2CC(=O)N(C)C(C)c2ccco2)cc1 (stereo not given) | x | -2.9% | x
NC(=O)C1CCN(c2ncnc3c2cnn3-c2cccc(Cl)c2)CC1 | -59.1% | -15.0% | 4.47µM*
C[C@]12CC[C@@H]3c4ccc(O)cc4CC[C@H]3[C@@H]1C[C@@H](O)[C@@H]2O | -1.8% | u | 1.6%
CCC(C)CCCCC(=O)N[C@@H](CCN)C(=O)NC(C(=O)N[C@H](CCN)C(=O)N[C@@H]1CCNC(=O)C([C@@H](C)O)NC(=O)[C@@H](CCN)NC(=O)[C@@H](CCN)NC(=O)[C@@H](CC(C)C)NC(=O)[C@H](Cc2ccccc2)NC(=O)[C@H](CCN)NC1=O)[C@@H](C)O (stereo not given in full) | -4.1% | u | -4.7%
Cc1ccc(OCCn2c(CCNC(=O)c3ccccn3)nc3ccccc32)cc1 | x | 12.9% | x
Cn1cc(/C=C/C(=O)c2cccc(F)c2)cc1/C=C/C(=O)NO | x | -25.0% | x
CC(C)(C)OC(=O)N1CCN(c2ccc(NCc3ccc4c(c3)OCO4)cc2)CC1 | x | -8.7% | x
CCN(C(=O)c1ccccc1OC)c1cc2c(cc1N1CCNC[C@H]1C)n(C)c(=O)n2C | x | 11.6% | x
CO[C@@]1(NC(=O)CSCC#N)C(=O)N2C(C(=O)O)=C(CSc3nnnn3C)CS[C@@H]21 | -0.6% | 14.1µM* | 12.4%
CC1CCC23COC(=O)C2=CC(O)CC3C1(C)CCC1=CC(=O)OC1O (stereo not given) | x | 6.6%[29.8 µM] | x
O=C(Cc1ccc2ccccc2c1)Nc1ccc(S(=O)(=O)Nc2nccs2)cc1 | x | 11.9%[57.5 µM] | x
CCCSc1nnc(NC(=O)c2cc(=O)c3ccccc3o2)s1 | 16.7% | 6.4% | 15.1%
CC1(C)S[C@H]2[C@H](NC(=O)[C@@H](N)c3ccc(O)cc3)C(=O)N2[C@H]1C(=O)O | x | -7.1% | x
COc1ccccc1N1CCN(C(=O)Cn2c(=O)n3nc(-c4ccc(C)cc4)nc3c3ccccc32)CC1 | 8.8% | -3.2% | 15.4%
Cc1noc(C)c1S(=O)(=O)N1CCC(C(=O)N2CCN(c3cccc(C(F)(F)F)c3)CC2)CC1 | -33.2% | -0.3% | u
O=C(C1CCC(CNS(=O)(=O)c2ccc(Br)s2)CC1)N1CCN(c2ccccc2)CC1 (stereo not given) | -28.8% | -6.4% | 0.0%
O=[S+]([O-])(NCc1nccs1)c1ccc(Nc2nc(-c3ccccc3)cs2)cc1 | x | -9.2% | x
O=C(c1ccccc1F)N1c2nc(-c3ccco3)nn2C2(CCCCC2)[C@@H]2CCCC[C@@H]21 | -37.6% | 50.1µM* | -34.0%
CC(=O)c1ccccc1-c1ncc(C)c(NCc2ccc(-c3cccnc3)cc2)n1 | x | -4.8% | x
SMILES | HTT-AS act | NTMT1 inhibitor | HTT promoter inh
Oc1ccc(C=Cc2cc(O)cc(O)c2)cc1 | u | u | 19.9%
O=C1CCCC2=C1C(c1[nH]ncc1Cl)N=C(Nc1nccs1)N2 (stereo not given) | x | -1.9% | x
O=C(Nc1cccc(F)c1)C1CCN(S(=O)(=O)c2ccc3[nH]c4c(c3c2)CCCCC4)CC1 | -41.5% | -5.7% | 25.1µM*
COc1ccc(-c2nc3c4ccccc4n(CC(=O)N4CCN(c5ccc(F)cc5)CC4)c(=O)n3n2)cc1 | -2.6% | 89.1µM* | -2.1%
Cc1c[nH]c2nc(Nc3ccc(N4CCN(C)CC4)c(F)c3)nc(-c3cccc(CC#N)c3)c12 | x | 25.1µM* | x
COc1ccc(CNC(=O)c2cc3cc(OC)ccc3oc2=O)cc1 | -5.7% | -15.2% | -0.4%
O=C(Nc1ccccc1Br)N[C@@H]1CCN(c2ccc(C(F)(F)F)cn2)C1 | -7.5% | 1.1% | -4.0%
CC(C)c1ccccc1-c1ncc(F)c(NCC2CCN(c3cccnc3)CC2)n1 | x | 21.2% | x
Cc1ccc(NS(=O)(=O)c2cc3c(cc2N2CCCC2)NC(=O)CC3)cc1C | x | -3.0% | x
c1nc(NCc2ccc3c(c2)OCO3)c2cc(-c3ccc4c(c3)OCCO4)ccc2n1 | x | -1.6% | x
O=C1c2ccccc2C(=O)C1(c1ccccc1)N1CCN(c2cccc(C(F)(F)F)c2)CC1 | -21.8% | 6.7% | u
CC(C)c1ccccc1Cc1cc(C(=O)Nc2ccc(S(=O)(=O)c3ccccc3C(C)(C)C)cc2)c(O)c(O)c1O | -36.4% | 70.8µM*! | u
CC1=C(C(=O)Nc2nc3ccccc3s2)C(c2nn(C)cc2Cl)N=C(Nc2nc3ccccc3o2)N1 (stereo not given) | x | 3.2%[57.5 µM] | x
Cc1c(NC(=O)c2cc(C(N)=O)nc3cc(F)ccc23)c(C(F)(F)F)nn1Cc1ccc(C(C)(C)C)cc1 | x | 0.0% | x
Cn1cc(/C=C2\C(=O)Nc3cccnc32)c2ccccc21 | x | 44.7µM* | x
COC(=O)C1C(CC(C)=O)C=CC(O)C12Oc1cc(C)cc(O)c1C2=O (stereo not given) | x | -1.8%[29.8 µM] | x
O=S(=O)(Nc1ccccc1)c1ccc(NCc2cccc(Cl)c2O)cc1 | x | -2.7%[57.5 µM] | x
CC(C)=CCc1cc(C(O)C2NC(=O)CNC(=O)C(Cc3c[nH]c4ccccc34)NC(=O)C3CCCN3C(=O)CNC(=O)C(C(C)C)NC(=O)CNC2=O)ccc1O (stereo not given) | x | 4.9%[12.6 µM] | x
CCc1ccc(NC(=O)c2[nH]c(C)c(C(C)=O)c2C)cc1S(=O)(=O)Nc1ccc(C#N)cc1 | x | 16.9% | x
CC(C)c1ccc(CNC(=O)c2ccc(N3CCCC3)c(NC(=O)NCc3ccccc3)c2)cc1 | -19.4% | -4.6% | 25.1µM*
COc1cc(NC(=O)c2ccc(-c3nc(COc4ccccc4)c(C)o3)cc2)cc(OC)c1 | -47.8% | 4.8% | 14.1µM*
CCOc1ccc(CNS(=O)(=O)c2ccc(-c3coc(C)n3)cc2)cc1 | -27.3% | 5.2% | u
CC(C)(C)c1ccc(C(=O)Nc2cn3cc(-n4ccnc4)ccc3n2)cc1 | x | 3.8%[57.5 µM] | x
C/C=C(\C)C(=O)OCC1OC(OC2OC(COC(=O)/C(C)=C/C)C(OC3OC(CO)C(OC(=O)/C(C)=C/C)C(OC(=O)/C(C)=C/C)C3O)C(O)C2O)C(O)C(O)C1OC1OC(CO)C(OC(=O)/C(C)=C/C)C(OC(=O)/C(C)=C/C)C1O (stereo not given) | x | -9.8%[12.6 µM] | x
COc1cccc(-c2cc(C(F)(F)F)n3nc(-c4ccc(C)cc4)cc3n2)c1 | -22.9% | -24.7% | -20.3%
SMILES | HTT-AS act | NTMT1 inhibitor | HTT promoter inh
O=C(O)c1c(Cl)c(Cl)c(Cl)c(Cl)c1-c1c2cc(I)c(=O)c(I)c-2oc2c(I)c(O)c(I)cc12 | -46.0% | 3.55µM* | -22.9%
CC(=O)c1ccc2c(c1)C(O)C(C(C)(C)O)O2 (stereo not given) | x | -0.2%[57.5 µM] | x
O=C(Nc1cccc(C(F)(F)F)c1)c1ccc(F)c(S(=O)(=O)N2CCc3ccccc3C2)c1 | -39.8% | 23.4% | 28.2µM*
Cc1cccc(N2CCN(C(=O)C3CCN(S(=O)(=O)c4c(C)noc4C)CC3)CC2)c1C | -38.3% | u | 14.1µM*
CN[C@@H](C)C(=O)N[C@H]1CCCC[C@H]2CC[C@@H](C(=O)N[C@@H](c3ccccc3)c3cn(CCCCc4ccc(CCCCn5cc([C@@H](NC(=O)[C@@H]6CC[C@@H]7CCCC[C@H](NC(=O)[C@H](C)NC)C(=O)N76)c6ccccc6)nn5)cc4)nn3)N2C1=O | -2.2% | 28.2µM*! | 7.7%
O=C(Nc1ncc(Cc2ccc(C(F)(F)F)cc2)s1)c1ccc(-c2ccccc2[N+](=O)[O-])o1 | x | 17.3% | x
C=C(C)[C@@H]1CC[C@](C)(O)[C@@H](OC(=O)c2ccccc2)C1 | x | -9.0%[57.5 µM] | x
O=C(Nc1ccc(Oc2ccccc2)cc1)c1ccc(F)c(S(=O)(=O)N2CCN(c3cccc(Cl)c3)CC2)c1 | -43.8% | 12.7% | u
CCNCCc1ccc(CN(CC)c2cc(OC)ccc2[C@@H]2CCc3cc(O)ccc3C2)cc1 | x | 44.7µM* | x
[O-][n+]1cccc(-c2nc3c(Cl)cccc3cc2[C@@H](Nc2ncnc3cccnc23)C(F)(F)F)c1 | x | -0.9% | x
